PKM2 inh: blocks activity of human pyruvate kinase M2; 260,000 compounds, 0.058% hits; Potency, µM (highest dose often 57.5 µM), for the others: at the top dose activity change, negative = inhibition, most hits filed as inhibitors; purified PKM2, ATP generation, Kinase-Glo luminescence; P14618; AID 1634; further: potency means the concentration at half of the fitted maximal effect; nearly all actives have a fitted effect of over 60% in size
Target sequence (P14618 whole entry, looked up): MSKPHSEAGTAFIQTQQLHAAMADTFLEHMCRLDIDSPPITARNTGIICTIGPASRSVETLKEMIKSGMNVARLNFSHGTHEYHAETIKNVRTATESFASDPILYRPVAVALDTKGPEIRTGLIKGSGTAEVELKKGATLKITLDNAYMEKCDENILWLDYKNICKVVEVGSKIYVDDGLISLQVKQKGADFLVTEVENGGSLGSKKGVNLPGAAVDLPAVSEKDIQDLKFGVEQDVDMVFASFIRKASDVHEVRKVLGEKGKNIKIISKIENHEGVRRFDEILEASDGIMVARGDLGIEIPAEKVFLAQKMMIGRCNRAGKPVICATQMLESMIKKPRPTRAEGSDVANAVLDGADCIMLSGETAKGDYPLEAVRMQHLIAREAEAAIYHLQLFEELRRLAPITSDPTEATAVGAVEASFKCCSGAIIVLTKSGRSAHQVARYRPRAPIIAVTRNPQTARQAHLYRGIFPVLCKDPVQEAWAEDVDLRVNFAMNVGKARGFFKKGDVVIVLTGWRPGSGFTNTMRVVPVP
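Enzyme run at intermediate activity with final 0.1 mM ADP, 0.5 mM PEP (50 mM imidazole pH7.2, 50 mM KCl, 7 mM MgCl2), incubated 1 h at r.t. ATP formed read by Kinase-Glo luminescence, normalized to no-enzyme (full inhibition) and uninhibited wells.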
PKM2 inh CRC: dose-dependently blocks human pyruvate kinase M2 activity; shares compounds with PKM2 inh; purified hPK-M2, Kinase-Glo ATP luminescence, 1 h; Potency, µM (highest dose often 57.5 µM), inactives show at the top dose activity change, negative = inhibition, actives largely listed as inhibitors; 55 compounds, 50% hits; AID 2263
FLuc counter: blocks firefly luciferase, flagging PKM2 inhibitor artifacts. shares compounds with PKM2 inh. Kinase-Glo firefly luciferase, luminescence, 8 min. 55 compounds, 30% hits. Potency, µM (titrated, usually from 57.5 µM), without a hit: at the top dose activity, negative = inhibition, most hits filed as inhibitors
PKM2 LDH couple: PKM2 (human) inhibition, NADH coupled readout. purified hPK-M2, LDH-coupled NADH fluorescence kinetic. 55 tested, under 10 active. Potency, µM (highest dose often 57.5 µM), for the others: at the highest dose activity change, negative = inhibition, usual class: inhibitors. shares compounds with PKM2 inh
* marks the source's active call; other numbers are inactive results; ? = inconclusive; nt = no result shown. The sample as a whole holds a higher share of hits than the screen did. The call rests on the fitted dose curve; in most records, active means well fitted curve in the direction sought with a large enough effect; inconclusive means small, poorly fitted or top-dose-only effect, or another doubt; inactive means no such curve, though single readings can be large; an effect the other way counts as inactive or inconclusive.

SMILES	PKM2 inh	others
COc1cc(C(=O)NCCCNc2ccc([N+](=O)[O-])cc2)cc(OC)c1OC	44%
O=C(Cc1ccccc1)Nc1cccc(N2C(=O)C=CC2=O)c1	60%
CN1CCc2nc(SCC(=O)Nc3ccc(F)cc3)c(C#N)cc2C1	57%
O=C(NCCN1C(=O)S/C(=C\c2cccnc2)C1=O)c1cc(S(=O)(=O)N2CCOCC2)ccc1F	50%
Cc1ccc2nc(-c3ccc(C)o3)c(Nc3ccccc3)n2c1	nt	PKM2 inh CRC=7%;FLuc counter=1%;PKM2 LDH couple=?
NC(=O)CC(NC(=O)Cc1cccc2ccccc12)c1ccc(N2CCc3ccccc3C2)c([N+](=O)[O-])c1 (stereo not given)	33%
NS(=O)(=O)c1c(Sc2ccccc2C(=O)O)ccc2ccccc12	4%
COC(=O)c1ccc(COc2ccccc2/C=C/C(=O)c2ccc(OCC(=O)O)cc2)cc1	36%
O=C(O)C1Nc2c(O)cc(Cl)c([N+](=O)[O-])c2C2C=CCC12 (stereo not given)	22%
Cc1occc1C(=O)N/N=C/c1ccc2c(c1)OCO2	5.6µM*	PKM2 inh CRC=13µM*;FLuc counter=2.6µM*;PKM2 LDH couple=0%
N/C(=N\OC(=O)c1ccccc1)c1ccccn1	4µM*	PKM2 inh CRC=9.2µM*;FLuc counter=4.1µM*;PKM2 LDH couple=-9%
CC1(C)NC(=O)N(CC(=O)Nc2cc(S(=O)(=O)N3CCOCC3)ccc2N2CCOCC2)C1=O	37%
N#CCn1cnc2sc(-c3ccccc3)cc2c1=O	31%
CC(=O)NS(=O)(=O)c1ccc2c(c1)C(=O)c1cc(S(=O)(=O)NC(C)=O)ccc1-2	30%
COC(=O)c1ccc(NC(=O)c2cc[n+](Cc3ccccc3)cc2)cc1	-2%
O=C(O)c1ccc(NC(=S)NC(=O)c2ccc(-c3ccccc3)cc2)cc1	49%
Cc1ccccc1-c1nc(-c2ccccn2)no1	8.9µM*	PKM2 inh CRC=12µM*;FLuc counter=5.2µM*;PKM2 LDH couple=-3%
CCOc1ccc(CNc2cccc(SC)c2)cc1	77%
CC(=O)N(c1nnc(-c2cccc(C)c2)s1)C1CCCC1	46%
Cc1cc(N)n(-c2ccc(S(=O)(=O)c3ccc(C(C)C)cc3)cc2)n1	45%
Cn1c(=O)c2c(SCC(=O)Nc3nccs3)nc(C3CC3)nc2n(C)c1=O	37%
CC(C)CC(=O)Nc1nnc(S(=O)(=O)N2c3ccccc3CC2C)s1 (stereo not given)	4%
c1coc(-c2nc3ccccc3nc2-c2ccco2)c1	30%
CCCN1CCN(S(=O)(=O)c2ccc3c(c2)OCCO3)CC1	49%
COc1ccc(-c2nc3ccccn3c2Nc2ccccc2C)cc1	nt	PKM2 inh CRC=?;FLuc counter=0%;PKM2 LDH couple=-28%
SMILES	PKM2 inh	others
Cc1ccc2nc(-c3ccc(C)o3)c(NC3CCCC3)n2c1	nt	PKM2 inh CRC=11%;FLuc counter=1%;PKM2 LDH couple=?
Cc1ccc(Nc2c(-c3ccc(C)s3)nc3cccc(C)n23)cc1	nt	PKM2 inh CRC=?;FLuc counter=0%;PKM2 LDH couple=16%
O=c1c(Cc2ccc(Cl)cc2)c(O)ccn1Cc1ccncc1	107%
CCn1ccnc1CN(C)Cc1cn(-c2cc(C)ccc2C)nc1-c1ccccc1	32%
O=c1c2ccccc2nc(-c2ccco2)n1/N=C/c1ccccc1O	47%
O=C(NCCc1nc2ccc(Cl)cc2[nH]1)C1CCC(=O)N(Cc2cccc(F)c2)C1 (stereo not given)	44%
O=C(O)CSc1cc(C(=O)c2ccccc2O)cn2c(=O)c3c4c(sc3nc12)CCCC4	36%
Cc1ccc(CNC(=O)[C@H]2C[C@@H]2[C@H](NP(=O)(c2ccccc2)c2ccccc2)c2ccccc2)o1	31%
CCc1cccc(C)c1N=Cc1c(O)c2ccccc2oc1=O	58%
O=C(Cn1nnc(-c2ccc3c(c2)OCO3)n1)NCc1ccccc1	85%
Cc1ccc(CCC(=O)Nc2nccs2)o1	90%
Cc1cc2ncc(S(=O)(=O)c3ccccc3)c(N)n2n1	37%
Cc1cc(NC(=O)CSc2nc3c(cc2C#N)CCC3)no1	82%
Cc1ccc(-c2nc3cnccn3c2Nc2ccc3c(c2)OCCO3)o1	49%
Cc1c(F)cccc1NS(=O)(=O)c1ccc2c(c1)NC(=O)CO2	58%
CCS(=O)(=O)Nc1ccc(C2=NN(S(C)(=O)=O)C(c3cccs3)C2)cc1 (stereo not given)	40%
COc1ccc2c(c1)c(C(=O)N/N=C/c1ccc(O)c(O)c1)c(C)n2C	48%
Cc1cccc(N2CCN(C(=O)c3cc4c(=O)n(C)c5ccccc5c4n3C)CC2C)c1 (stereo not given)	37%
CCOC(=O)C1=C(Cc2ccc(C)cc2)C(=O)c2ccccc2C1=O	40%
COc1ccc(/C=C/C(=O)c2ccccn2)cc1	16µM*
O=C1CCC(=O)N1c1cccc(-c2nc3ccccc3o2)c1	27%
COc1ccc(Nc2c(-c3ccc(C)o3)nc3ccccn23)cc1	nt	PKM2 inh CRC=11%;FLuc counter=5%;PKM2 LDH couple=10%
CCOC(=O)C(NC=O)(NC(C)(C)C)C(=O)OCC	8%
Cc1ccc(NC(=O)c2cc(-c3ccc(C)o3)nc3ccccc23)cc1	48%
COc1ccc(S(=O)(=O)N2CCN(C(=O)c3cccs3)CC2)cc1	80%
SMILES	PKM2 inh	others
CC(=O)c1ccccc1OC(=O)CCN1C(=O)c2ccccc2C1=O	47%
Cc1ccc(Nc2c(-c3ccc(C)o3)nc3ncccn23)cc1	57%
Cc1ccc(N(CC(=O)NC(C)(C)C)C(=O)CS(=O)CC(=O)Nc2ccc3c(c2)OCO3)cc1 (stereo not given)	7%
Cc1ccc(-c2nc3cccc(C)n3c2Nc2ccc(F)cc2)o1	nt	PKM2 inh CRC=10%;FLuc counter=0%;PKM2 LDH couple=9.2µM*
Cc1cc2c(NC(=O)Nc3ccc(C(C)(C)C)cc3)cccc2nn1	1%
Cc1cccc(N2CCN(C(=O)C3CC(=O)N(C4CCCC4)C3)CC2)c1C (stereo not given)	15%
COC(=O)c1sc(C(C)(C)C)cc1CS(=O)(=O)c1ccc(Cl)cc1	0%
Cc1ccc(-n2[nH]c(C)c(/C=N/c3ccccn3)c2=O)cc1	11µM*	PKM2 inh CRC=?;FLuc counter=?;PKM2 LDH couple=-11%
O=c1c2sccc2nc(SCc2cc(=O)n3ccccc3n2)n1Cc1ccccn1	70%
c1ccc2c(SCc3cn4ccccc4n3)nncc2c1	81%
CCOC(=S)SCC(=O)Nc1ncc(C)s1	79%
O=C(COc1ccc(Cl)cc1Cl)NC(=S)Nc1ccc(CN2CCOCC2)cc1	36%
O=S(=O)(Nc1ccc(Cl)cc1)c1ccc2c(c1)CCO2	81%
COc1cc2c(cc1OC)CN(C(=O)c1ccc3[nH]c(C)c(C)c3c1)CC2	2%
COC(=O)[C@@]1(Cc2ccc(OC)cc2)[C@H]2c3cc(C(=O)N4CCCC4)n(Cc4ccc(C)o4)c3C[C@H]2CN1C(=O)c1ccccc1	53%
O=C(CSc1nc2ccc(Cl)cc2[nH]1)c1cccs1	53%
Cc1ccccc1-n1nnnc1SCc1cc(=O)n2ccsc2n1	112%
O=C(c1ccc(Cl)c(S(=O)(=O)N2CCCCCC2)c1)N1CCOCC1	39%
COc1cc2cc(C)c(SCC(=O)N3CCN(C(=O)c4ccco4)CC3)nc2cc1OC	91%
O=C1c2ccccc2C(=O)N1Cc1ccc2c(c1)OCO2	44%
Cc1ccc(CNC(=O)C2(CC(C)C)C=CCN2C(=O)c2ccccc2)o1 (stereo not given)	44%
O=C(NC(=O)c1ccccc1)Nc1ccccn1	5µM*	PKM2 inh CRC=12µM*;FLuc counter=5.2µM*;PKM2 LDH couple=-2%
Cc1ccc(/C(N)=N/OC(=O)Cc2cccc3ccccc23)cc1	61%
O=Cc1s/c(=N\S(=O)(=O)c2ccccc2)n(CCCCl)c1Cl	35%

High-throughput results from PubChem.
